Experimental data reported in PMC7862700, “An all-to-all approach to the identification of sequence-specific readers for epigenetic DNA modifications on cytosine”.

Key:
Assay in all cases: DAPPL (digital affinity profiling via proximity ligation, sequencing); 10 mM Tris-HCl pH 7.5, 50 mM NaCl, 1 mM DTT, 4% glycerol, room temperature, 30 min; GST-TFs on glutathione beads, 16-mer random dsDNA library, 0.1% formaldehyde crosslink after washing; high values mean tight binding
FLI1 = molecular target: T1, FLI1 (Homo sapiens, UniProt Q01543 1-452); settings: protein: recombinant; tags: N-terminal GST; dsDNA, one strand shown
T1 sequence: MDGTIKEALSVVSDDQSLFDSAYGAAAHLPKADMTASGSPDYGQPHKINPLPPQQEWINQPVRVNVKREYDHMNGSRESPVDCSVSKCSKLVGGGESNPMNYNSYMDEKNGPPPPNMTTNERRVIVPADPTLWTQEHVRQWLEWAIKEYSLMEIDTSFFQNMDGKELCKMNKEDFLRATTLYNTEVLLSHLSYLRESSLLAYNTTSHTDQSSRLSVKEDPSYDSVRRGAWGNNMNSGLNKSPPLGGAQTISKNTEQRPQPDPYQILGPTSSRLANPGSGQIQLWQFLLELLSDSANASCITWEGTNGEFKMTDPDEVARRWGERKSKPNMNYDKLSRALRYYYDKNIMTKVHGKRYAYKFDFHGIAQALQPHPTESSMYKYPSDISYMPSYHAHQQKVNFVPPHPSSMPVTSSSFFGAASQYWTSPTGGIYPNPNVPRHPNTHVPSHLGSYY
In short: (§1)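 Human transcription factors were made in yeast as GST fusions, captured on glutathione beads and barcoded with DNA. With a tag-only sample included, the pool was incubated with 200 nmole of a random double-stranded 16-mer DNA library in Tris/NaCl/DTT/glycerol buffer at room temperature for 30 min, then crosslinked with 0.1% formaldehyde after washing, ligated by proximity, amplified and sequenced. For binding signal, each hexamer's read frequency for a factor is divided by its frequency for the tag-only sample.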

ELF1 = ELF1 (Homo sapiens, UniProt P32519 1-619); settings: protein: recombinant; tags: N-terminal GST; dsDNA, one strand shown
In short: as §1

SPIB = SPIB (Homo sapiens, UniProt Q01892 1-262); settings: protein: recombinant; tags: N-terminal GST; dsDNA, one strand shown
In short: as §1

SPIC = molecular target: T2, SPIC (Homo sapiens, UniProt Q8N5J4 1-248); settings: protein: recombinant; tags: N-terminal GST; dsDNA, one strand shown
T2 sequence: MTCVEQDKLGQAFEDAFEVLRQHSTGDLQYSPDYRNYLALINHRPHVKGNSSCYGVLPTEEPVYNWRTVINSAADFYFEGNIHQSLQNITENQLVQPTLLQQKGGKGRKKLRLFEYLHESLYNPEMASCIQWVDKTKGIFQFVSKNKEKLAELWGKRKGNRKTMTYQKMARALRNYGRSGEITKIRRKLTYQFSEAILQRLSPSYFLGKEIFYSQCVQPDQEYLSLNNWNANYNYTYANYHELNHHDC
In short: as §1

ELK4 = molecular target: T3, ELK4 (Homo sapiens, UniProt P28324-2 1-405); settings: protein: recombinant; tags: N-terminal GST; dsDNA, one strand shown
T3 sequence: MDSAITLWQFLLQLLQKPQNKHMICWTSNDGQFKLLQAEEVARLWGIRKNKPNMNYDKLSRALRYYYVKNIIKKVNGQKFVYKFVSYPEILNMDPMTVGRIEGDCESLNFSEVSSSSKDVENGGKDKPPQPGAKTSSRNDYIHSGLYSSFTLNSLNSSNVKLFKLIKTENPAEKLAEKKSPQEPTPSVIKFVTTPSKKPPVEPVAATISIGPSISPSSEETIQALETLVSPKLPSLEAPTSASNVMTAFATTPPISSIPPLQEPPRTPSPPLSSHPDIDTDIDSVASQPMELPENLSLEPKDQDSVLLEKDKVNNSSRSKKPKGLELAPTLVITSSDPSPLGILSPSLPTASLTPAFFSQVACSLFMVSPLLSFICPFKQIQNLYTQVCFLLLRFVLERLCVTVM
In short: as §1

ETV2 = molecular target: T4, ETV2 (Homo sapiens, UniProt O00321 1-342); settings: protein: recombinant; tags: N-terminal GST; dsDNA, one strand shown
T4 sequence: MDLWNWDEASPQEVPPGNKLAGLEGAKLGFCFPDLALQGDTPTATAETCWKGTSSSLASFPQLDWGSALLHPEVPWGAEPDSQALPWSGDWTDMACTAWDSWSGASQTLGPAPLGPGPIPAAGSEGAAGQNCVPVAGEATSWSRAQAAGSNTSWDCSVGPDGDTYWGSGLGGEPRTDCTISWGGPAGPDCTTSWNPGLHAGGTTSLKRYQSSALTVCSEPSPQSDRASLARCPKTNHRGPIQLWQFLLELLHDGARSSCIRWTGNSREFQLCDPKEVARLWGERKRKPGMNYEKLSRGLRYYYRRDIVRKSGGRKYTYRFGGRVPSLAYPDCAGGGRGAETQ
In short: as §1

ELF3 = molecular target: T5, ELF3 (Homo sapiens, UniProt P78545 1-371); settings: protein: recombinant; tags: N-terminal GST; dsDNA, one strand shown
T5 sequence: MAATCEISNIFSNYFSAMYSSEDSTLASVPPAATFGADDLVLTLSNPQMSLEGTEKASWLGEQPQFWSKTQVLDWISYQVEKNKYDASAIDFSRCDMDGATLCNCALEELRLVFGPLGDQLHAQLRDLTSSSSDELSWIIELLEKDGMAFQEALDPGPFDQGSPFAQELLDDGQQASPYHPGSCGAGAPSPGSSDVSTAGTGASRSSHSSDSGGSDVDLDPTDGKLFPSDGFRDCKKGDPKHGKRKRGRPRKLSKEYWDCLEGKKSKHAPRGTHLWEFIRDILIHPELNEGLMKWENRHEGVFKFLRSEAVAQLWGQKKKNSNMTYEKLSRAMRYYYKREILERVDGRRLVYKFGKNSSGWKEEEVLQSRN
In short: as §1

ETV1 = ETV1 (Homo sapiens, UniProt P50549 1-477); settings: protein: recombinant; tags: N-terminal GST; dsDNA, one strand shown
In short: as §1

HSF1 = HSF1 (Homo sapiens, UniProt Q00613 1-529); settings: protein: recombinant; tags: N-terminal GST; chain copies: 3; dsDNA, one strand shown
In short: as §1

ELK3 = molecular target: T6, ELK3 (Homo sapiens, UniProt P41970 1-407); settings: protein: recombinant; tags: N-terminal GST; dsDNA, one strand shown
T6 sequence: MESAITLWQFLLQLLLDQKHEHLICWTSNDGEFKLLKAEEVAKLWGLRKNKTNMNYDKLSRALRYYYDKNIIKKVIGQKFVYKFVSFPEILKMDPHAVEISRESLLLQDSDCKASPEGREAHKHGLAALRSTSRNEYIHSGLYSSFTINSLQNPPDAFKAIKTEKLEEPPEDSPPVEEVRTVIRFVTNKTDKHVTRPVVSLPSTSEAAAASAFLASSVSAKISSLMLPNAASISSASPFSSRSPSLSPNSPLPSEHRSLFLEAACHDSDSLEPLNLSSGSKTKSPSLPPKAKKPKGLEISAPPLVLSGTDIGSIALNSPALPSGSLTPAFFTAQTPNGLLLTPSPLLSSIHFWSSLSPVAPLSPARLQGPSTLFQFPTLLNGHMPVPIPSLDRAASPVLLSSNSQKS
In short: as §1

ETV3L = molecular target: T7, ETV3L (Homo sapiens, UniProt Q6ZN32 1-361); settings: protein: recombinant; tags: N-terminal GST; dsDNA, one strand shown
T7 sequence: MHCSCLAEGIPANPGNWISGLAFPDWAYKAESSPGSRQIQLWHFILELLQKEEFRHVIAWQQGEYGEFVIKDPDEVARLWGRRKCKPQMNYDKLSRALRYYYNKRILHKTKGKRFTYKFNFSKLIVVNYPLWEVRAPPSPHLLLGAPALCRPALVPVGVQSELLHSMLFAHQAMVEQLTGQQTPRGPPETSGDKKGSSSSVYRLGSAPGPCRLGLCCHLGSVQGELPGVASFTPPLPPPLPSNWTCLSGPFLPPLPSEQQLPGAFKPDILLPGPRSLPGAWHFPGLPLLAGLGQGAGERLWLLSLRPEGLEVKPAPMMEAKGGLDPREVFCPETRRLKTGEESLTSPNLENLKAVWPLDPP
In short: as §1

ETV7 = molecular target: T8, ETV7 (Homo sapiens, UniProt Q9Y603 1-341); settings: protein: recombinant; tags: N-terminal GST; dsDNA, one strand shown
T8 sequence: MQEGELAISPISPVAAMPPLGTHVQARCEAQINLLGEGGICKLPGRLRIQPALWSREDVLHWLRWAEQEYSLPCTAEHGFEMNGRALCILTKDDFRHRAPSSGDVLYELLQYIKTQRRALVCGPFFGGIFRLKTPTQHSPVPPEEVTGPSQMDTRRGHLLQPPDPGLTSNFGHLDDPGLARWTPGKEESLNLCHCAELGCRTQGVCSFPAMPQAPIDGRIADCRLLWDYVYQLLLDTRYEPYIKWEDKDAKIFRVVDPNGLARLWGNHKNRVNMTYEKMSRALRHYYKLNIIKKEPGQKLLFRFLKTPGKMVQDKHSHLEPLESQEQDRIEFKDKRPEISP
In short: as §1

ETV6 = ETV6 (Homo sapiens, UniProt P41212 1-452); settings: protein: recombinant; tags: N-terminal GST; dsDNA, one strand shown
In short: as §1

HSF1, sequence (Q00613 whole entry): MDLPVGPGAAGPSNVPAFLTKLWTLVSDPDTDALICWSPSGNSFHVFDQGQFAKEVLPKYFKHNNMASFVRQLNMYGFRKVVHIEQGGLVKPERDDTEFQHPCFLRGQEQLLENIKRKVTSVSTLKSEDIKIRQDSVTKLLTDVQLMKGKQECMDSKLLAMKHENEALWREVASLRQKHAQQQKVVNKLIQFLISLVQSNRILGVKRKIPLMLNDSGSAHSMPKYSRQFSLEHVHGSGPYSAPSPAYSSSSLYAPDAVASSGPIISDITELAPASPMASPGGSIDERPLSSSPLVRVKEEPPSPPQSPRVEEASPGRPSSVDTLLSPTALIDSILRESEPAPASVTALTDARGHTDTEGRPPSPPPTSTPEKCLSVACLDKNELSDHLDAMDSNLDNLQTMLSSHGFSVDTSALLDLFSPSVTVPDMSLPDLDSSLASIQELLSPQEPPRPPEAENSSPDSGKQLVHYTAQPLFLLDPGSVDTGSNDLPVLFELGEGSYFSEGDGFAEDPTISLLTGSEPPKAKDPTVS
ELF1, sequence (P32519 whole entry): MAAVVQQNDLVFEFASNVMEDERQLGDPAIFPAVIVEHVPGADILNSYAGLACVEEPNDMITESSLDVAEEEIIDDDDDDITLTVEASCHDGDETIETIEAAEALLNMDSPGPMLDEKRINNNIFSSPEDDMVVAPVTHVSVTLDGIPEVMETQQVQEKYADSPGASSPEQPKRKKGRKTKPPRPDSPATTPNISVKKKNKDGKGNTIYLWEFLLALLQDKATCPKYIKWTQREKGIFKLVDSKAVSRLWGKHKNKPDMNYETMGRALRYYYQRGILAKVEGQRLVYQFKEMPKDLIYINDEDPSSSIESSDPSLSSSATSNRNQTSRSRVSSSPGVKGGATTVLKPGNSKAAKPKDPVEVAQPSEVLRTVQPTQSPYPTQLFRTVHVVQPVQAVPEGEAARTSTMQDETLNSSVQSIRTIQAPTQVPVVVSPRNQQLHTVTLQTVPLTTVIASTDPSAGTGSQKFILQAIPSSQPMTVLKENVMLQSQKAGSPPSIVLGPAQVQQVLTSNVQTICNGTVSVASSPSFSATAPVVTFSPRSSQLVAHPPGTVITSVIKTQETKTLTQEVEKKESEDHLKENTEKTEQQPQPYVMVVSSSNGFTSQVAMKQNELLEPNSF
ETV1, sequence (P50549 whole entry): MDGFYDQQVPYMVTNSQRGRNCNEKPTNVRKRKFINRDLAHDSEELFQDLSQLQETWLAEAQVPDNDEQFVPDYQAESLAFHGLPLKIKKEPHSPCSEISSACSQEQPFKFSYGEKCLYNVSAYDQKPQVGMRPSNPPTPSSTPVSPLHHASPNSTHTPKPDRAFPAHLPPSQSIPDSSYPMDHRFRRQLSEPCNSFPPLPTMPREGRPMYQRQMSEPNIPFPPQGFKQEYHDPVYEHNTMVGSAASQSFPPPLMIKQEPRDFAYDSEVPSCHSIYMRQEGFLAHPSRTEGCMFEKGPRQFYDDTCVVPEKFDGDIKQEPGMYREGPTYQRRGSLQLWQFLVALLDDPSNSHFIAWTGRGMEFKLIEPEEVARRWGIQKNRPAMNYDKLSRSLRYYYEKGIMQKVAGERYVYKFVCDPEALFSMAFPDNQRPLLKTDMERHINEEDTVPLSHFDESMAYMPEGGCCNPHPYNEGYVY
SPIB, sequence (Q01892 whole entry): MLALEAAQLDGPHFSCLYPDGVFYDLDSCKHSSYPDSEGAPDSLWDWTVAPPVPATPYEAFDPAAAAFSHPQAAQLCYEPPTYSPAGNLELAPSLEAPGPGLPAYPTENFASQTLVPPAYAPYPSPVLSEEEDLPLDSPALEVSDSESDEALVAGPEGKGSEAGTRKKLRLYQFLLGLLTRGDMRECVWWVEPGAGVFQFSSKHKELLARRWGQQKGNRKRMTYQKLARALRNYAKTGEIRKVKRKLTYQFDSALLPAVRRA
ETV6, sequence (P41212 whole entry): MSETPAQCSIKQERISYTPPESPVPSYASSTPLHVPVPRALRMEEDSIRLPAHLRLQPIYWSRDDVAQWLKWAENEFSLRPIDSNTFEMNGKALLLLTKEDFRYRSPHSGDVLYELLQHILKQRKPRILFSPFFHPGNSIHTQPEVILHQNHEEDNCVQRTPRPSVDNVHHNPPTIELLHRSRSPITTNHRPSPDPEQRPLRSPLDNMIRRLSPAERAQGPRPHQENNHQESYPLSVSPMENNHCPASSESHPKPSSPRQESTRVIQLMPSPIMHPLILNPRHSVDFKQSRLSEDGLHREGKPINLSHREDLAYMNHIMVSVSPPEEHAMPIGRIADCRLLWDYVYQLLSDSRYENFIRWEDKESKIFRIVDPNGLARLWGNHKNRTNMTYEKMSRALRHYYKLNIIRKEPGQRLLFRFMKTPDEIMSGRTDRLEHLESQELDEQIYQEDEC

How did the binding signal (FLI1) turn out when ACTGTC was run?
Its binding signal is 1.02 fold enrichment (6-mer frequency, TF over GST control).

And the binding signal (ELF1)?
The binding signal was 1.01 fold enrichment (6-mer frequency, TF over GST control).

And the binding signal (SPIB)?
Its binding signal is 1.05 fold enrichment (6-mer frequency, TF over GST control).

What about the binding signal (SPIC) of the same sequence?
Its binding signal is 1.09 fold enrichment (6-mer frequency, TF over GST control).

And the binding signal (ELK4)?
Its binding signal is 1 fold enrichment (6-mer frequency, TF over GST control).

And the binding signal (ETV2)?
Its binding signal is 1.1 fold enrichment (6-mer frequency, TF over GST control).

And the binding signal (ELF3)?
The binding signal was 1.01 fold enrichment (6-mer frequency, TF over GST control).

And the binding signal (ETV1)?
The binding signal was 1 fold enrichment (6-mer frequency, TF over GST control).

With GAGAAT as the sequence, how does the binding signal (HSF1) read?
The binding signal was 1.44 fold enrichment (6-mer frequency, TF over GST control).

For GCTGGA, which binding signal (HSF1) is on record?
Its binding signal is 1.19 fold enrichment (6-mer frequency, TF over GST control).

Which binding signal (FLI1) does the source give for AGTTGC here?
Its binding signal is 1.04 fold enrichment (6-mer frequency, TF over GST control).

And the binding signal (ELK3)?
The binding signal was 1.03 fold enrichment (6-mer frequency, TF over GST control).

What about the binding signal (ELK4) of the same sequence?
Its binding signal is 1.02 fold enrichment (6-mer frequency, TF over GST control).

And the binding signal (ETV3L)?
Its binding signal is 1.01 fold enrichment (6-mer frequency, TF over GST control).

What about the binding signal (ETV7) of the same sequence?
Its binding signal is 1.11 fold enrichment (6-mer frequency, TF over GST control).

And the binding signal (ETV6)?
The binding signal was 1.03 fold enrichment (6-mer frequency, TF over GST control).
